# Measured values: the supplement of paper PMC10849652
# About 8,800 targets were measured; listed, in parts, are those with a hit and a random draw of the rest. About 0.5% of all pairs of compound and target were hits. Values without a mark were called inactive.
# Legend:
# Experiment in all cases: log2 fold change, soluble protein after heating vs DMSO (PISA); higher = thermal stabilisation; K562 lysate, 10 uM; active = over 0.2 and 3.5 SD of the protein, either way, in both replicates (recomputed)
# lapatinib = compound: CS(=O)(=O)CCNCc1ccc(-c2ccc3ncnc(Nc4ccc(OCc5cccc(F)c5)c(Cl)c4)c3c2)o1 [lapatinib]
# Summary of the method: (§1)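 To prepare the extract, K562 pellets were dounce-homogenised in PBS pH 7.4 with 1 mM MgCl2, giving crude material at 1 mg/mL protein. This was treated with 10 μM compound for 30 min, then heated in aliquots for 3 min over 48°C-58°C before pooling and addition of NP-40 to 0.5% at 4°C. Centrifugation at 21,000xg for 90 min left soluble protein in the supernatant, which TMTpro 16plex LC-MS/MS quantified with equalised channel sums. Results are log-two fold changes in thermal stability compared with solvent controls, from duplicates.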
# pictilisib = compound: CS(=O)(=O)N1CCN(Cc2cc3nc(-c4cccc5[nH]ncc45)nc(N4CCOCC4)c3s2)CC1 [pictilisib]
# Summary of the method: as §1
# crizotinib = compound: C[C@@H](Oc1cc(-c2cnn(C3CCNCC3)c2)cnc1N)c1c(Cl)ccc(F)c1Cl [crizotinib]
# Summary of the method: as §1
# [1] = compound: C[C@H](C1=CC=C(C=C1)C(=O)NC2=C3C=CNC3=NC=C2)N
# Summary of the method: as §1
# duvelisib = compound: C[C@H](Nc1ncnc2nc[nH]c12)c1cc2cccc(Cl)c2c(=O)n1-c1ccccc1 [duvelisib]
# Summary of the method: as §1
# gandotinib = compound: Cc1cc(Nc2cc(CN3CCOCC3)c3nc(C)c(Cc4ccc(Cl)cc4F)n3n2)n[nH]1 [gandotinib]
# Summary of the method: as §1
# tozasertib = compound: Cc1cc(Nc2cc(N3CCN(C)CC3)nc(Sc3ccc(NC(=O)C4CC4)cc3)n2)n[nH]1 [tozasertib]
# Summary of the method: as §1
# doramapimod = compound: Cc1ccc(-n2nc(C(C)(C)C)cc2NC(=O)Nc2ccc(OCCN3CCOCC3)c3ccccc23)cc1 [doramapimod]
# Summary of the method: as §1
# bafetinib = compound: Cc1ccc(NC(=O)c2ccc(CN3CC[C@H](N(C)C)C3)c(C(F)(F)F)c2)cc1Nc1nccc(-c2cncnc2)n1 [bafetinib]
# Summary of the method: as §1
# [2] = compound: Cc1cccc(CC(=O)N2CCc3c2ccc(-c2cn(C)c4ncnc(N)c24)c3F)n1
# Summary of the method: as §1
# nilotinib = compound: Cc1cn(-c2cc(NC(=O)c3ccc(C)c(Nc4nccc(-c5cccnc5)n4)c3)cc(C(F)(F)F)c2)cn1 [nilotinib]
# Summary of the method: as §1
# [3] = compound: Cc1nc(Nc2n[nH]c3c2CN(C(=O)N[C@H](CN(C)C)c2ccccc2)C3(C)C)c2sccc2n1
# Summary of the method: as §1
# dasatinib = compound: Cc1nc(Nc2ncc(C(=O)Nc3c(C)cccc3Cl)s2)cc(N2CCN(CCO)CC2)n1 [dasatinib]
# Summary of the method: as §1
# [4] = compound: Cc1ncc(-c2ccnc(Nc3ccc(S(C)(=O)=O)cc3)n2)n1C(C)C
# Summary of the method: as §1
# [5] = compound: Cn1cc(-c2ccc3c(c2)CCN3C(=O)Cc2cccc(C(F)(F)F)c2)c2c(N)ncnc21
# Summary of the method: as §1
# quisinostat = compound: Cn1cc(CNCC2CCN(c3ncc(C(=O)NO)cn3)CC2)c2ccccc21 [quisinostat]
# Summary of the method: as §1
# tipifarnib = compound: Cn1cncc1[C@@](N)(c1ccc(Cl)cc1)c1ccc2c(c1)c(-c1cccc(Cl)c1)cc(=O)n2C [tipifarnib]
# Summary of the method: as §1
# [6] = compound: NC(=O)Nc1cc(-c2cccc(F)c2)sc1C(=O)N[C@H]1CCCNC1
# Summary of the method: as §1
# [7] = compound: NC(=O)c1cnc(N[C@@H]2CCCC[C@@H]2N)nc1Nc1cccc(-n2nccn2)c1
# Summary of the method: as §1
# [8] = compound: NC1(c2ccc(-c3nc4ccn5c(=O)[nH]nc5c4cc3-c3ccccc3)cc2)CCC1
# Summary of the method: as §1
# UniProt Q9UGJ1, sequence (Q9UGJ1 whole entry, looked up): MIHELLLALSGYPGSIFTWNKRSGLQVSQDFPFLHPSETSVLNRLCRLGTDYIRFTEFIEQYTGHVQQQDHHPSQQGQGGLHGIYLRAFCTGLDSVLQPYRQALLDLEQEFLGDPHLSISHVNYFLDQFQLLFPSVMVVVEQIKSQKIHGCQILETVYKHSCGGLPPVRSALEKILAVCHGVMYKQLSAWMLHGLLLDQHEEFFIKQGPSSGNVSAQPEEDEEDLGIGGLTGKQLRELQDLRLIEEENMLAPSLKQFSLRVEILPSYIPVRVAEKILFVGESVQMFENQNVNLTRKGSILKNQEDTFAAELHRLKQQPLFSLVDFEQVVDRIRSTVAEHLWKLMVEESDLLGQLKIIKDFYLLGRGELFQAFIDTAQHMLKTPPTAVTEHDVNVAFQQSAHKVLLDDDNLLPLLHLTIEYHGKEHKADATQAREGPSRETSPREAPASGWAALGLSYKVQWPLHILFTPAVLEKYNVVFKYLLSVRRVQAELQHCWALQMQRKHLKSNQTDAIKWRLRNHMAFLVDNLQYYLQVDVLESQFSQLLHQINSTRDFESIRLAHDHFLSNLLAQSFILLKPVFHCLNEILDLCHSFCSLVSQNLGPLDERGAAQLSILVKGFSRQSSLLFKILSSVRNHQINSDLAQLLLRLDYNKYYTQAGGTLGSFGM
# UniProt Q9BZV1, sequence (Q9BZV1 whole entry, looked up): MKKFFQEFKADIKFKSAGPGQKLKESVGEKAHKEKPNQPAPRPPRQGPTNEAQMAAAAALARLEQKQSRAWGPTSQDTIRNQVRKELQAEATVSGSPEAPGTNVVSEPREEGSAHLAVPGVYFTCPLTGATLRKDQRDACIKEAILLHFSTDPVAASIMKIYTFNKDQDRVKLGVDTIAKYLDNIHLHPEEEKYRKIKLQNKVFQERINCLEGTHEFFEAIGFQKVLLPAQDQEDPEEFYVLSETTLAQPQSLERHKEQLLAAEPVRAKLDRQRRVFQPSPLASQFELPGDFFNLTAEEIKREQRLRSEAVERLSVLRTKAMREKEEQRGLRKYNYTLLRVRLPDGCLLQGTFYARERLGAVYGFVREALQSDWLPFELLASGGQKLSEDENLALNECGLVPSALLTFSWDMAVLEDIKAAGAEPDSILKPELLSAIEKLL
# UniProt Q8IZ69, sequence (Q8IZ69 whole entry, looked up): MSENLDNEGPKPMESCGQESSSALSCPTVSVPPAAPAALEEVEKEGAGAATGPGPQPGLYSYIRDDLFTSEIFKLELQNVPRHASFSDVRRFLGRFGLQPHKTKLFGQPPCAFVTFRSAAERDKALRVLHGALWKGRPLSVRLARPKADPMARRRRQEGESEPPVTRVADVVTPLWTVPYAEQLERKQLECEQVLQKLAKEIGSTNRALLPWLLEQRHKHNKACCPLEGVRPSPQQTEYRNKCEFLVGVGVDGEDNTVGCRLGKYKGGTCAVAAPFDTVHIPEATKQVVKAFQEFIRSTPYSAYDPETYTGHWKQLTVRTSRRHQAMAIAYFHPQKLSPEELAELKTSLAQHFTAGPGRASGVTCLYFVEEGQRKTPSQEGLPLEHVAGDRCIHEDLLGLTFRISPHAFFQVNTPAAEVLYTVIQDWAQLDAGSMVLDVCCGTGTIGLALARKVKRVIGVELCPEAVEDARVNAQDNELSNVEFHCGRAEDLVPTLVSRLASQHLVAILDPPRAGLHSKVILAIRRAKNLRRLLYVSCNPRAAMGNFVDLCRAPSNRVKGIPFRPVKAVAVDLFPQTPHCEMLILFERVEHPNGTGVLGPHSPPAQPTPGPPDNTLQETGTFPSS
# UniProt Q9Y4R8, sequence (Q9Y4R8 whole entry, looked up): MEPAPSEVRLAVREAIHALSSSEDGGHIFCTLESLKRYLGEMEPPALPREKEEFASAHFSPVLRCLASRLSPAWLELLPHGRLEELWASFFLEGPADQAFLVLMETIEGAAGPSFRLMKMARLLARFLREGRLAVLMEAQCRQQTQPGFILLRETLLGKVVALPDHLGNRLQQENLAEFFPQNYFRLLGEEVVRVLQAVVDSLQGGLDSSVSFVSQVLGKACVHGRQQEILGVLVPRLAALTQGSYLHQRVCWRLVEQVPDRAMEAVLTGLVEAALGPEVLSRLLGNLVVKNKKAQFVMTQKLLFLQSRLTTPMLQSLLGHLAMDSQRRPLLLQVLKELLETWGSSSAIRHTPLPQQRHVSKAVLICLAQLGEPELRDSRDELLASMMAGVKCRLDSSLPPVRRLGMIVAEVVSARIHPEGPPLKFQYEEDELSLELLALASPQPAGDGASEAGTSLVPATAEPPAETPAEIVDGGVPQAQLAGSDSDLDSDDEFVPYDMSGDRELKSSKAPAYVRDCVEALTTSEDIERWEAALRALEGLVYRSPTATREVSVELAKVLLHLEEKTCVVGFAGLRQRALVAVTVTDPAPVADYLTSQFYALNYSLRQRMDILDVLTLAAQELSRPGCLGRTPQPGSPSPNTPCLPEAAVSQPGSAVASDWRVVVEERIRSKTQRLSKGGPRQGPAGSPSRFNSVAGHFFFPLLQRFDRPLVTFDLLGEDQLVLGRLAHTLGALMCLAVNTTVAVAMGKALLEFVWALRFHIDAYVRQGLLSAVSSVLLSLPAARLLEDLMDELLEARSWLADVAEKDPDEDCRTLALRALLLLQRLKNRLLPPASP
# UniProt Q8N0Z6, sequence (Q8N0Z6 whole entry, looked up): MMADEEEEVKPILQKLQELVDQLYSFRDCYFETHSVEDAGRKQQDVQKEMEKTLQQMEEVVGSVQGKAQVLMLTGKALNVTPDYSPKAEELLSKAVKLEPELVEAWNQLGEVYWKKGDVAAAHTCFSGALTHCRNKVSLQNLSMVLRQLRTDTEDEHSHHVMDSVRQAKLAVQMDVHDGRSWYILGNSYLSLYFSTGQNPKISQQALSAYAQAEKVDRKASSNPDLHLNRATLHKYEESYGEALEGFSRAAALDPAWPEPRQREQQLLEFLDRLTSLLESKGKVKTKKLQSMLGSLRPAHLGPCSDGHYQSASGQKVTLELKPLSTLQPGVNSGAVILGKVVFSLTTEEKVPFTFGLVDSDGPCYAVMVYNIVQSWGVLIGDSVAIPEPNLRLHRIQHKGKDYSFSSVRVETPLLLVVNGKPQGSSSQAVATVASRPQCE
# UniProt P29144, sequence (P29144 whole entry, looked up): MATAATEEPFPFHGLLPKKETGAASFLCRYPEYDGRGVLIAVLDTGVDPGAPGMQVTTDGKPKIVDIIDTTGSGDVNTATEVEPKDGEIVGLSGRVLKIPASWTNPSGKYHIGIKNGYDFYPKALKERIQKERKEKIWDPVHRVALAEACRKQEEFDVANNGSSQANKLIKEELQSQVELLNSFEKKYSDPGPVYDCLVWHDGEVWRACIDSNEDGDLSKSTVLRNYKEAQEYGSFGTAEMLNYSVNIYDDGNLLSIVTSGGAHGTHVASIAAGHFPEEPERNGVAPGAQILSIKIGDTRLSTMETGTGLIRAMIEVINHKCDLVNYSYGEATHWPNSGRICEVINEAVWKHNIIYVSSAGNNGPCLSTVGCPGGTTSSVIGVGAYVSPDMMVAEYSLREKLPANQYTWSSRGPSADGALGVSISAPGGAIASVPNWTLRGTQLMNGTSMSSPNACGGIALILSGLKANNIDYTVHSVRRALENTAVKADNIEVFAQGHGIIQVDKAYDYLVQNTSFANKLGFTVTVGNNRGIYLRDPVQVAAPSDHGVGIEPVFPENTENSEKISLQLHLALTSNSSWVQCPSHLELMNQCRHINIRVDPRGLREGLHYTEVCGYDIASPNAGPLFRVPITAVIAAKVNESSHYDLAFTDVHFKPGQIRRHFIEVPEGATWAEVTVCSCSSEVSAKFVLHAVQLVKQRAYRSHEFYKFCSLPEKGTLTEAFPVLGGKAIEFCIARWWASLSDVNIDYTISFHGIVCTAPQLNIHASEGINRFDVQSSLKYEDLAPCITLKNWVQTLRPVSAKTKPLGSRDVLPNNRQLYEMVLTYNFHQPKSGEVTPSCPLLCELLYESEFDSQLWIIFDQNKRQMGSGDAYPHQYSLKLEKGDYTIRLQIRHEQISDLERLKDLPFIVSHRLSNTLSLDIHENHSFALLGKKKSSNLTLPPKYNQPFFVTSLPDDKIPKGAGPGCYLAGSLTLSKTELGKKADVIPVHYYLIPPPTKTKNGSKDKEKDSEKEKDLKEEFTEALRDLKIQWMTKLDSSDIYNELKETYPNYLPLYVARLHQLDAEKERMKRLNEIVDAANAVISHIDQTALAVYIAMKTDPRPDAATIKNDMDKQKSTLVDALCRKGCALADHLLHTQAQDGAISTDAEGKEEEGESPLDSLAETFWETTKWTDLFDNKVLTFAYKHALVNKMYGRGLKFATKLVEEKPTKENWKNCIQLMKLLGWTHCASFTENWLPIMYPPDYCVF
# UniProt P04350, sequence (P04350 whole entry, looked up): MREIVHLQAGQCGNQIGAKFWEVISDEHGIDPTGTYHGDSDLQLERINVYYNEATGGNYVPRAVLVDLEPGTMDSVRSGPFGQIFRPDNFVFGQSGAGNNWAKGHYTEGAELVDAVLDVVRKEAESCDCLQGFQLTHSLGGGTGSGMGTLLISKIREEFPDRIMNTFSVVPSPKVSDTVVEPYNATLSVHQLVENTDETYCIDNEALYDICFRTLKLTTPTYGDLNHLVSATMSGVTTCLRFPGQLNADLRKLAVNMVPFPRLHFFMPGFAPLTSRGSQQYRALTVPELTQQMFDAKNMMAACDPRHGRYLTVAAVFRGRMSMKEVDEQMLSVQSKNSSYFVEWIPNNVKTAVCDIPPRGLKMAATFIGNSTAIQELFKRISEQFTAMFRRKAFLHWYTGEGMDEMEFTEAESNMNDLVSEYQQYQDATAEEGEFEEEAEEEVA
# UniProt Q96DX7, sequence (Q96DX7 whole entry, looked up): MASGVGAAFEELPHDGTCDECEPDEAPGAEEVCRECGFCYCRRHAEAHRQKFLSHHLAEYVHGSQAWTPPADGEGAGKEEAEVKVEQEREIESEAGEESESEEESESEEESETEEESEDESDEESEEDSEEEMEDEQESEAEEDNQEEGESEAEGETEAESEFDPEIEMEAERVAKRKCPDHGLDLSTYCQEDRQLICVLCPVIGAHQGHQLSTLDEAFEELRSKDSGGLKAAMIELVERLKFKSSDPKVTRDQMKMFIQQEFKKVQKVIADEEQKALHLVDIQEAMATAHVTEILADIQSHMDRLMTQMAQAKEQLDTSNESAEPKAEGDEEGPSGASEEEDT
Target,log2 fold change (lapatinib),log2 fold change (pictilisib),log2 fold change (crizotinib),log2 fold change [1],log2 fold change (duvelisib),log2 fold change (gandotinib),log2 fold change (tozasertib),log2 fold change (doramapimod),log2 fold change (bafetinib),log2 fold change [2],log2 fold change (nilotinib),log2 fold change [3],log2 fold change (dasatinib),log2 fold change [4],log2 fold change [5],log2 fold change (quisinostat),log2 fold change (tipifarnib),log2 fold change [6],log2 fold change [7],log2 fold change [8]
TUBGCP4 (UniProt Q9UGJ1),-0.022,0.011,-0.012,-0.007,0.03,-0.125,-0.022,-0.041,-0.076,0.019,-0.028,0.008,-0.046,0.001,0.018,-0.027,0.008,0.069,0.034,0.01
TTC5 (UniProt Q8N0Z6),0.039,-0.021,-0.053,-0.064,0.032,-0.048,0.076,0.007,-0.052,0.04,0.012,-0.064,0,-0.016,0.047,-0.084,0.01,0,-0.007,0.001
TELO2 (UniProt Q9Y4R8),-0.016,-0.01,-0.053,-0.038,-0.015,-0.087,-0.012,0.037,-0.054,0.056,-0.012,-0.014,-0.082,-0.021,0.035,-0.057,-0.013,0.058,0.003,-0.03
TUBB4A (UniProt P04350),-0.095,-0.055,-0.001,-0.081,0.059,0.051,-0.138,-0.025,-0.026,-0.01,0.027,-0.026,0.003,-0.023,0.067,-0.196,0.027,0.085,0.011,0.023
TRAPPC12 (UniProt Q8WVT3),0.02,-0.017,-0.033,-0.017,0.012,-0.042,-0.029,-0.036,-0.039,0.048,-0.007,0.025,0.024,-0.05,0.038,0.003,0.039,-0.018,-0.007,0.013
TERF2IP (UniProt Q9NYB0),-0.007,0.007,0.021,0.249 (active),0.022,-0.122,-0.023,-0.016,0.004,-0.181,0.012,0.013,0.018,0.009,0.005,0.024,-0.012,0.011,-0.017,-0.003
TRMT2A (UniProt Q8IZ69),-0.01,-0.057,-0.017,-0.002,-0.036,-0.03,0.001,-0.002,-0.016,0.009,-0.034,-0.011,-0.018,-0.011,0.013,-0.023,-0.007,0.016,-0.002,-0.012
TRMT12 (UniProt Q53H54),0.064,-0.02,-0.03,-0.289,0.055,-0.054,-0.021,0.059,-0.021,0.14,-0.02,-0.005,-0.032,0.062,-0.017,-0.074,-0.007,0.117,-0.009,0.004
TPP2 (UniProt P29144),-0.007,0.014,-0.009,0.035,0.011,-0.011,-0.009,0.007,-0.008,-0.011,0.013,-0.005,-0.005,-0.02,0.019,0.01,0.006,0.013,0,0.003
TRIM44 (UniProt Q96DX7),-0.242 (active),-0.11,-0.018,0.04,0.007,0.01,-0.04,0.013,0.031,-0.075,-0.016,0.001,0.073,-0.036,-0.008,0.035,0.006,0.023,-0.011,0.044
TOR3A (UniProt Q9H497),-0.43 (active),-0.077,0.023,-0.078,0.012,0.012,-0.047,-0.024,0.046,0.048,0.042,-0.037,0.022,-0.043,0.012,0.019,-0.061,0.054,0.041,-0.064
TCAF2 (UniProt A6NFQ2),0.024,-0.017,-0.108,-0.02,0.004,-0.098,0.008,-0.03,-0.048,0.041,0.051,0.004,0.001,0.05,0.042,-0.061,-0.037,0.047,0.041,-0.011
UBXN6 (UniProt Q9BZV1),-0.075,-0.048,0.004,-0.014,-0.028,-0.018,0.008,0.017,0.033,-0.023,-0.033,0.042,0.017,-0.065,0.046,0.028,0.016,0.013,0.068,-0.013
TRIP13 (UniProt Q15645),-0.015,0.014,-0.028,0.039,-0.01,-0.187,0.005,0.026,-0.029,-0.045,-0.002,-0.031,0.003,0.049,0.046,-0.065,0.007,0.026,0.002,-0.031
TUBGCP2 isoform 4 (UniProt Q9BSJ2),-0.008,-0.029,-0.119,0.08,-0.001,-0.087,0.002,0.033,0.002,0.009,-0.016,0.012,-0.058,0.012,0.064,-0.091,-0.001,0.037,0,-0.016
UFSP2 (UniProt Q9NUQ7),-0.02,-0.008,-0.022,-0.012,0.009,-0.004,0.017,0.002,-0.028,0.017,-0.004,-0.015,0.007,-0.038,-0.002,0.004,-0.001,0.016,0.002,-0.035
